Measurements reported in publication PMC12864922, “TDP-43 directly inhibits mRNA accumulation in neurites through modulation of mRNA stability”.
Whole data set: some 9,900 sequences, median “r (bound/input frequency ratio)” near 0.7, cut for the highest 2% near 6.5. The full list was thinned out, with the highest values kept by preference.

B1: ENSMUSG00000061578.638|Ksr2 (ssRNA)
RNA: GGGAGUUCUACAGUCCGACGAUCGCUUCGAUAUCCGCAUGCUAAGGAAUGGUGCUAGCUAGGGUGUGAGCCAAGCCCUUGAGGCUACUGUGAGUUAUGAGAUGUGUCCAACCCUCAGCCCACAGACUGCAUAUGCCCCAGGACAGCUGUGAAGGUGACCCAAUACAAAAUCGUAAACUAACUUAAAACCAUUAAGGGUUUUUGUUUUGUUGUUGUUUGCUGGCUUUUUGUUUUUUGGGUUGGUUUUCUUUUUCUUUCUUUCUUUUUUUUUUUUUUUUCCAACUCAAGUGUGAACUUUGUUGAUCUCUUGCGGUCGCACUAGUGUGGAAUUCUCGGGUGUCAAGG
B2: ENSMUSG00000028439.326|Fam219a (ssRNA)
RNA: GGGAGUUCUACAGUCCGACGAUCGCUUCGAUAUCCGCAUGCUAAGAUCCUAAUUAGAUAAGAAAAUGCCAAGGGAGGCAAGCCAGAGAAAGCAUCUGCAGGGGCCACAGGCCCAUGGUGGCCCCAUCUGAGCCCCCUCUCCCACCCCAGUUCGCAUCCCCACCACUCAUCAUCUGGGCCCCAACGCUAGAACUCCCCCCACCGCAUCCCCACUGGGCUCUUUGACUCACCCUUCUAGAACAUGGGUGCCUCCUCUCUUUAGACUGCUGCCUUUGCCUCUGACUUCCUGUGGGAUUGAGAGCCACUCUUGCGGUCGCACUAGUGUGGAAUUCUCGGGUGUCAAGG
B3: ENSMUSG00000061578.1149|Ksr2 (ssRNA)
RNA: GGGAGUUCUACAGUCCGACGAUCGCUUCGAUAUCCGCAUGCUAAAUGGCCCAGAAUUAUAGAGGACAGAGGAGAAGGUGGGCAUUGCAAGAUGCUGGAGCUUGGAAAGCAUGGUGGAAUUUGAUACACAUGAUCACCAAGCACCACCCGGGGAAGAAACUGGGUCACUGAGUCACUGGGUCACUCUGUUCCCUGAAGGCCCACCAACCACAUCCGCAUCCUACCUAGGGUGGAACUUUGACUGUCCUCGGGUGUCUCUGCUGUAUAUAGGCCAGUCACAAGCCCUUCUAAAAGCCUGCUCUUGCUCUUGCGGUCGCACUAGUGUGGAAUUCUCGGGUGUCAAGG
B4: ENSMUSG00000043670.232|Diras1 (ssRNA)
RNA: GGGAGUUCUACAGUCCGACGAUCGCUUCGAUAUCCGCAUGCUAGUGGUGUGUCUGUAUGGCUCUGUGUUUUCAGGGGUGGGUGACACAGGCCUGUCUGAUGAGCACCAGGUCUGUUCCAGGCUGUGGCAAGCUGGCUCCUGGCUCAGAAGUGACAAAGCUGCAGUACAGAGGCCUCAGUGUGAGGUCAUCACCUCACAGUGGCUACAGACCAGGCUGUGGCCUGAGUGAGCUGGAACCUCUGGGGUGGGGACGAGAAAGAGAGAGGGAGAGAGAGGGGGGAGAGUGAGUGUGUGUGUGUGAAGCUCUUGCGGUCGCACUAGUGUGGAAUUCUCGGGUGUCAAGG
B5: ENSMUSG00000043670.240|Diras1|87:91;197:209;220:226;251:259 (ssRNA)
RNA: GGGAGUUCUACAGUCCGACGAUCGCUUCGAUAUCCGCAUGCUACUGUCUGAUGAGCACCAGGUCUGUUCCAGGCUGUGGCAAGCUGGCUCCUGGCUCAGAAGUGACAAAGCUGCAGUACAGAGGCCUCACACACAGGUCAUCACCUCACAGUGGCUACAGACCAGGCUGUGGCCUGAGUGAGCUGGAACCUCUGGGGUGGGGACGAGAAAGAGAGAGGGAGAGAGAGGGGGGAGAGUGACACACACACACACAAGGGGGAGACACACACGGGGAAGAGUGAGAGAGAUAGAGUCAUACACACACUCUUGCGGUCGCACUAGUGUGGAAUUCUCGGGUGUCAAGG
B6: ENSMUSG00000043670.242|Diras1|75:79;185:197;208:214;239:247 (ssRNA)
RNA: GGGAGUUCUACAGUCCGACGAUCGCUUCGAUAUCCGCAUGCUACACCAGGUCUGUUCCAGGCUGUGGCAAGCUGGCUCCUGGCUCAGAAGUGACAAAGCUGCAGUACAGAGGCCUCACACACAGGUCAUCACCUCACAGUGGCUACAGACCAGGCUGUGGCCUGAGUGAGCUGGAACCUCUGGGGUGGGGACGAGAAAGAGAGAGGGAGAGAGAGGGGGGAGAGUGACACACACACACACAAGGGGGAGACACACACGGGGAAGAGUGAGAGAGAUAGAGUCAUACACACAGAGGGAGGGAGACUCUUGCGGUCGCACUAGUGUGGAAUUCUCGGGUGUCAAGG
B7: ENSMUSG00000043670.234|Diras1 (ssRNA)
RNA: GGGAGUUCUACAGUCCGACGAUCGCUUCGAUAUCCGCAUGCUAUAUGGCUCUGUGUUUUCAGGGGUGGGUGACACAGGCCUGUCUGAUGAGCACCAGGUCUGUUCCAGGCUGUGGCAAGCUGGCUCCUGGCUCAGAAGUGACAAAGCUGCAGUACAGAGGCCUCAGUGUGAGGUCAUCACCUCACAGUGGCUACAGACCAGGCUGUGGCCUGAGUGAGCUGGAACCUCUGGGGUGGGGACGAGAAAGAGAGAGGGAGAGAGAGGGGGGAGAGUGAGUGUGUGUGUGUGAAGGGGGAGAGUGUGCUCUUGCGGUCGCACUAGUGUGGAAUUCUCGGGUGUCAAGG
B8: ENSMUSG00000043670.233|Diras1 (ssRNA)
RNA: GGGAGUUCUACAGUCCGACGAUCGCUUCGAUAUCCGCAUGCUAUGUCUGUAUGGCUCUGUGUUUUCAGGGGUGGGUGACACAGGCCUGUCUGAUGAGCACCAGGUCUGUUCCAGGCUGUGGCAAGCUGGCUCCUGGCUCAGAAGUGACAAAGCUGCAGUACAGAGGCCUCAGUGUGAGGUCAUCACCUCACAGUGGCUACAGACCAGGCUGUGGCCUGAGUGAGCUGGAACCUCUGGGGUGGGGACGAGAAAGAGAGAGGGAGAGAGAGGGGGGAGAGUGAGUGUGUGUGUGUGAAGGGGGAGCUCUUGCGGUCGCACUAGUGUGGAAUUCUCGGGUGUCAAGG
B9: ENSMUSG00000043670.241|Diras1|81:85;191:203;214:220;245:253 (ssRNA)
RNA: GGGAGUUCUACAGUCCGACGAUCGCUUCGAUAUCCGCAUGCUAGAUGAGCACCAGGUCUGUUCCAGGCUGUGGCAAGCUGGCUCCUGGCUCAGAAGUGACAAAGCUGCAGUACAGAGGCCUCACACACAGGUCAUCACCUCACAGUGGCUACAGACCAGGCUGUGGCCUGAGUGAGCUGGAACCUCUGGGGUGGGGACGAGAAAGAGAGAGGGAGAGAGAGGGGGGAGAGUGACACACACACACACAAGGGGGAGACACACACGGGGAAGAGUGAGAGAGAUAGAGUCAUACACACAGAGGGACUCUUGCGGUCGCACUAGUGUGGAAUUCUCGGGUGUCAAGG
B10: ENSMUSG00000043670.237|Diras1|105:109;215:227;238:244 (ssRNA)
RNA: GGGAGUUCUACAGUCCGACGAUCGCUUCGAUAUCCGCAUGCUAGGGGUGGGUGACACAGGCCUGUCUGAUGAGCACCAGGUCUGUUCCAGGCUGUGGCAAGCUGGCUCCUGGCUCAGAAGUGACAAAGCUGCAGUACAGAGGCCUCACACACAGGUCAUCACCUCACAGUGGCUACAGACCAGGCUGUGGCCUGAGUGAGCUGGAACCUCUGGGGUGGGGACGAGAAAGAGAGAGGGAGAGAGAGGGGGGAGAGUGACACACACACACACAAGGGGGAGACACACACGGGGAAGAGUGAGAGACUCUUGCGGUCGCACUAGUGUGGAAUUCUCGGGUGUCAAGG
B11: ENSMUSG00000043670.238|Diras1|99:103;209:221;232:238 (ssRNA)
RNA: GGGAGUUCUACAGUCCGACGAUCGCUUCGAUAUCCGCAUGCUAGGUGACACAGGCCUGUCUGAUGAGCACCAGGUCUGUUCCAGGCUGUGGCAAGCUGGCUCCUGGCUCAGAAGUGACAAAGCUGCAGUACAGAGGCCUCACACACAGGUCAUCACCUCACAGUGGCUACAGACCAGGCUGUGGCCUGAGUGAGCUGGAACCUCUGGGGUGGGGACGAGAAAGAGAGAGGGAGAGAGAGGGGGGAGAGUGACACACACACACACAAGGGGGAGACACACACGGGGAAGAGUGAGAGAGAUAGACUCUUGCGGUCGCACUAGUGUGGAAUUCUCGGGUGUCAAGG
B12: ENSMUSG00000043670.236|Diras1|111:115;221:233;244:250 (ssRNA)
RNA: GGGAGUUCUACAGUCCGACGAUCGCUUCGAUAUCCGCAUGCUAUUUUCAGGGGUGGGUGACACAGGCCUGUCUGAUGAGCACCAGGUCUGUUCCAGGCUGUGGCAAGCUGGCUCCUGGCUCAGAAGUGACAAAGCUGCAGUACAGAGGCCUCACACACAGGUCAUCACCUCACAGUGGCUACAGACCAGGCUGUGGCCUGAGUGAGCUGGAACCUCUGGGGUGGGGACGAGAAAGAGAGAGGGAGAGAGAGGGGGGAGAGUGACACACACACACACAAGGGGGAGACACACACGGGGAAGAGUCUCUUGCGGUCGCACUAGUGUGGAAUUCUCGGGUGUCAAGG
B13: ENSMUSG00000061578.897|Ksr2|214:218 (ssRNA)
RNA: GGGAGUUCUACAGUCCGACGAUCGCUUCGAUAUCCGCAUGCUAUCCUGGGACACUACCCAAACCCUAGCACUCUCCCAGUGACUCUCCUAUGAGUACAUAUGCCAUCCUGCUUCCUUUGUGGCAAAACCCUGGGUCACCCAGAGACAGAUUUCCCAGAAUCCCUGGGCCACUUCUCAAUUCUACCCAUGACAGACAUGUCCCAUCCAUGAGCCCAGAUAGUCAAAGACUUCAGCACAAGGGUGUUUAGAGUAGGCACACACGAAGUAUCAAUAAGGUUAUUGAGAUGAGGAUUUAGAAAGAUCCUCUUGCGGUCGCACUAGUGUGGAAUUCUCGGGUGUCAAGG

Target: TDP-43 (Homo sapiens, UniProt Q13148 1-414)
Sequence (Q13148 whole entry): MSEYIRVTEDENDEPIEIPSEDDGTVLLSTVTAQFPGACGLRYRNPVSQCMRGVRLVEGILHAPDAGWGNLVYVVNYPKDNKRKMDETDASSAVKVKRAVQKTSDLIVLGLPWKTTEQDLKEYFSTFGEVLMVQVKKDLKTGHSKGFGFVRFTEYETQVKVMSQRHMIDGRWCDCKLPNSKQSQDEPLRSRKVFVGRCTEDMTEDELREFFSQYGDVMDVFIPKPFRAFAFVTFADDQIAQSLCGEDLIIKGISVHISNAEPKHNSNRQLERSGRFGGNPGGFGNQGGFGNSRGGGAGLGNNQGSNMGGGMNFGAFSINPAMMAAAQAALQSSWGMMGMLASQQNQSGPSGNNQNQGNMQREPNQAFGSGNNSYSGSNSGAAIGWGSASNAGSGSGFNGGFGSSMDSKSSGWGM
Assay: RNA Bind-n-Seq with designed 260-mer pool; 25 mM Tris-HCl, 150 mM KCl, 3 mM MgCl2, BSA (printed 500 mg/mL), 20 units/mL SUPERase IN; pH not stated; 500 nM RNA pool, 1 h, 4 C; TDP-43 5, 50, 500 nM; high values mean tight binding
Conditions: protein: recombinant; tags: SBP (GST cleaved off with PreScission; pGEX-GST-SBP)
Outline: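 An in vitro-transcribed pool of 260-nt 3′ UTR oligos (500 nM) was incubated for 1 h at 4 °C with recombinant SBP-tagged TDP-43 at 5, 50 or 500 nM held on streptavidin beads. The buffer contained 25 mM Tris-HCl, 150 mM KCl, 3 mM MgCl2, BSA and SUPERase IN. Biotin-eluted bound RNA was sequenced, and binding, R, is each oligo's normalized read abundance in the bound sample over that in input.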

Binder | binding signal
B1 | 0.297 R (bound/input frequency ratio)
B2 | 1.54 R (bound/input frequency ratio)
B3 | 0.863 R (bound/input frequency ratio)
B4 | 6.45 R (bound/input frequency ratio)
B5 | 3.45 R (bound/input frequency ratio)
B6 | 12.1 R (bound/input frequency ratio)
B7 | 6.5 R (bound/input frequency ratio)
B8 | 7.61 R (bound/input frequency ratio)
B9 | 4.89 R (bound/input frequency ratio)
B10 | 9.04 R (bound/input frequency ratio)
B11 | 4.05 R (bound/input frequency ratio)
B12 | 3.82 R (bound/input frequency ratio)
B13 | 0.295 R (bound/input frequency ratio)
